Most compounds without a hit are left out; they make up all but 19% or so of the library.
HT1080 IDH1KD tx = toxicity to HT-1080 IDH1 knockdown cells (counter line). actives 2% (n = 360,000). HT-1080 IDH1 knockdown viability, ATP luminescence, 48 h. Potency, µM (series often up to 46.1 µM), most hits filed as cytotoxic
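Luminescent ATP read-out (CellTiter-Glo, 10 min at room temperature) after 48 h compound exposure at 37 °C gave viability of IDH1-knockdown HT-1080 cells. Activity was normalised to DMSO and cell-free wells, then fitted as concentration-response curves.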
DT40 TDP1 no CPT = qHTS for Inhibitors of human tyrosyl-DNA phosphodiesterase 1 (TDP1): qHTS in cells in absence of CPT; Potency, µM (top dose mostly 46.2 µM), actives largely listed as inhibitors; actives 15% (n = 420,000); DT40 Tdp1-/- hTDP1 cells, no CPT, ATP luminescence, 48 h; also: nearly all actives have a fitted effect of over 55% in size
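Camptothecin absent (DMSO only). Human TDP1-complemented DT40 knockout cells, 400 cells/well, 37 °C for minimum 48 hr; ATP measured via CellTiter-Glo, 30 min dark incubation, luminescence.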
DT40 TDP1 CPT = DT40-hTDP1 cell growth loss with CPT; AID 686979; actives 12% (n = 420,000); Potency, µM (series often up to 46.2 µM), actives largely listed as inhibitors; chicken DT40 Tdp1-/-;hTDP1 cells + 20 nM CPT, ATP luminescence, 48 h; also: nearly all actives have a fitted effect of over 55% in size
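Cell growth measured by CellTiter-Glo luminescence after a minimum 48 h, 37 C compound exposure with 20 nM CPT in Tdp1-knockout DT40 cells stably expressing hTDP1, seeded 400/well; qHTS titration format.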
IL1B secr inh = blocks inflammasome-driven IL-1 beta release; THP-1 LPS/ATP IL-1B secretion, AlphaLISA, 16 h; active compounds read low; activity change, % at 57.5 µM; actives 4.7% (n = 360,000); AID 743279; in the data active = activity change below about -50%; inconclusive = mostly about -30% to -49%
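THP-1 cells pretreated 1 hr with compounds (up to 57.5 uM final), then stimulated with LPS (250 ng/mL final) plus ATP (1.25 mM final); secreted IL-1B measured by AlphaLISA after 16 hr, decreased signal indicating inhibition.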
HT1080-NT tox = kills 2HG-producing HT-1080-NT fibrosarcoma cells | HT-1080-NT fibrosarcoma viability, CellTiter-Glo ATP luminescence, 48 h | Potency, µM (highest dose often 46.1 µM), hits mostly cytotoxic | actives 1.6% (n = 360,000);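 also: NT is the 2HG producing partner of a matched IDH1 knockdown line; nearly all actives have a fitted effect of over 55% in size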
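Compounds were tested in concentration-response format on HT-1080-NT cells for 48 hours at 37 degrees C. Cell viability came from CellTiter-Glo luminescence; curves were classified by r2, response magnitude and activity.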
Of the large screens only hits and unclear results are named; the others gave an inactive call; ! = not confirmed by another sample. Unless noted, calls follow the shape of the dose curve; as a rule, active = well fitted curve in the direction sought with a large enough effect; inconclusive = small, poorly fitted or top-dose-only effect, or another doubt; inactive = no such curve, though single readings can be large; an effect the other way counts as inactive or inconclusive.

Cc1ccc(-c2n[nH]c(Cc3ccccc3)n2)cc1	DT40 TDP1 no CPT inconclusive, DT40 TDP1 CPT inconclusive
Cc1c(C(=O)c2ccccc2)c2ccccn2c1CCc1ccccn1	DT40 TDP1 CPT inconclusive, IL1B secr inh -74.5
COc1ccc(OCC(=O)NCCCNC(=O)COc2ccc(OC)cc2)cc1	none
COc1ccccc1Cc1c(-c2ccc(OC)c(OC)c2)nc2ccc(C)cn12	HT1080 IDH1KD tx inconclusive, DT40 TDP1 no CPT 23.1µM, DT40 TDP1 CPT inconclusive, HT1080-NT tox inconclusive
COc1cc2c(cc1NC(=O)Cc1ccc(C)cc1)oc1ccccc12	DT40 TDP1 no CPT inconclusive, DT40 TDP1 CPT inconclusive, HT1080-NT tox inconclusive
COC(=O)C1=CN(Cc2ccc(OC)c(OC)c2)C=C(C(=O)OC)C1c1cccc(F)c1	DT40 TDP1 no CPT 18µM, DT40 TDP1 CPT 16µM
CC1(NC(=O)Nc2cccc(Br)c2)CCS(=O)(=O)C1 (stereo unspecified)	none
CCOc1ccc(CCNC(=O)c2ccc3c(c2)N(Cc2ccc(C)cc2)CCS3)cc1	DT40 TDP1 no CPT inconclusive, DT40 TDP1 CPT 18µM (no result: HT1080 IDH1KD tx, IL1B secr inh, HT1080-NT tox)
COc1ccc(-c2noc(N3CCN(c4ccc(Cl)cc4)CC3)n2)cc1OC	none (no result: HT1080 IDH1KD tx, IL1B secr inh, HT1080-NT tox)
Cn1c(Cn2cnc([N+](=O)[O-])n2)nnc1SCC(=O)Nc1ccc(Br)cc1	none
O=C(c1ccc(Cn2cc(Br)cn2)o1)N1N=C(C(F)F)CC1(O)C(F)F (stereo unspecified)	DT40 TDP1 no CPT inconclusive, DT40 TDP1 CPT 20µM
O=C(CSc1ncccc1-c1nc2ccccc2[nH]1)N1CCN(c2ccccc2F)CC1	DT40 TDP1 no CPT inconclusive, DT40 TDP1 CPT 16µM
O=C(NCCN1CCOCC1)c1cnn(-c2nccc(-c3ccccc3C(F)(F)F)n2)c1C1CC1	none (no result: HT1080 IDH1KD tx, IL1B secr inh, HT1080-NT tox)
C#CCN1C(=O)S/C(=C\c2cc3c(cc2OC)OCO3)C1=O	none
Cn1c(=O)c2c(nc(NCc3ccccc3)n2C)n(C)c1=O	DT40 TDP1 CPT inconclusive
COc1ccc(-c2cc(C(=O)NCC3CCCO3)c3ccccc3n2)cc1 (stereo unspecified)	DT40 TDP1 no CPT inconclusive, DT40 TDP1 CPT inconclusive
C=CCOc1ccccc1OCC(O)CNC(C)C (stereo unspecified)	none
Cc1ccc(F)cc1C(=O)N1CCCC(c2cc(C(=O)NCc3ccccc3)no2)C1 (stereo unspecified)	DT40 TDP1 no CPT inconclusive, DT40 TDP1 CPT inconclusive
Cc1cccc(N(CC(=O)N/N=C/c2cc([N+](=O)[O-])ccc2Cl)S(C)(=O)=O)c1C	DT40 TDP1 no CPT 21µM, DT40 TDP1 CPT inconclusive
C=CC1CN(C(=O)OCC(Cl)(Cl)Cl)C2CC3c4ccc(OC)cc4NC3C3CC1C2CO3 (stereo unspecified)	DT40 TDP1 no CPT 18µM, DT40 TDP1 CPT inconclusive
CC(=O)N1c2ccccc2N(Cc2ccc(C)cc2C)C(=O)C1(C)C	HT1080 IDH1KD tx 16µM, DT40 TDP1 no CPT 5.8µM, DT40 TDP1 CPT 6.5µM, HT1080-NT tox inconclusive
COc1ccc(-c2cc(C(=O)Nc3cc(OC)cc(C(=O)Nc4cccc(C(F)(F)F)c4)c3)[nH]n2)cc1	HT1080 IDH1KD tx inconclusive, DT40 TDP1 no CPT 2.6µM, DT40 TDP1 CPT 2.3µM, HT1080-NT tox inconclusive
N#Cc1ccccc1S(=O)(=O)N1CCN(c2nc(-c3ccccc3)nc3ccccc23)CC1	DT40 TDP1 no CPT 11.2µM, DT40 TDP1 CPT 16.4µM
C1CCC(NC(=NC2C3CC4CC(C3)CC2C4)N2CCOCC2)CC1 (stereo unspecified)	DT40 TDP1 no CPT 23µM, DT40 TDP1 CPT 29µM! (no result: HT1080 IDH1KD tx, IL1B secr inh, HT1080-NT tox)
CN1CCN(C(=S)NC(=O)/C=C/c2cccc3ccccc23)CC1	HT1080 IDH1KD tx inconclusive, HT1080-NT tox 10µM
COc1ccc(-c2nc3ccccc3n(CC(C)C)c2=O)cc1	none
COc1ccc(C(=O)/C=C/c2ccc(OC)c(COc3ccccc3F)c2)cc1	DT40 TDP1 no CPT inconclusive, DT40 TDP1 CPT 25.9µM, IL1B secr inh -89.7
N#CCCN(C(=O)COc1ccc(C#N)cc1)c1ccc(F)cc1	none
CC(=O)Nc1cccc(-c2ccnc3c2CC(C)(C(=O)NCCN(C)C)O3)c1 (stereo unspecified)	none
O=C(CNC(=O)c1ccc(Br)cc1)N/N=C/c1cccnc1	DT40 TDP1 no CPT inconclusive

Screening data from PubChem.
